Measurements reported in PubChem BioAssay AID1159580 (chemical genetic matrix, 2015).
“And” between values parts separate entries of the source, which are not always exact repeats. Equal entries are not always repeated. About 2,000 (36%) of roughly 5,500 compounds were called active. Inconclusive results (about 18%) are left out. Cut-off read from the data, not from the text of the source: active = normalized growth mostly below about 0.91 (no sharp cut-off); inconclusive = no clear call, values can overlap the other calls; inactive = mostly above about 0.92. The list shows a part of the results.

Assay: chemical genetic growth profiling, strain panel (AID 1159580);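 note: tested at 20 µM; growth read once vehicle control cultures reached saturation at 30 °C; 1 = growth at the plate median or of vehicle wells; lower values mean less growth of the strain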
Conditions: S. cerevisiae deletion strains, growth OD

Measured: normalized growth

O=c1cccc2n1C[C@H]1CNCC2C1
inactive: locus YAL021C, strain ccr4, stronger effect = lower value 1 | locus YAL026C, strain drs2, stronger effect = lower value 1.01 | locus YAL030W, strain snc1, stronger effect = lower value 1.01 | locus YBL061C, strain skt5, stronger effect = lower value 1.01 | locus YBR009C, strain hhf1, stronger effect = lower value 0.982 | locus YBR021W, strain FUR4, stronger effect = lower value 1.03 | locus YBR023C, strain chs3, stronger effect = lower value 0.999 | locus YBR171W, strain sec66, stronger effect = lower value 0.997 | locus YBR229C, strain ROT2, stronger effect = lower value 1 | locus YBR231C, strain swc5, stronger effect = lower value 1.02 | locus YBR279W, strain paf1, stronger effect = lower value 1 | locus YCL011C, strain gbp2, stronger effect = lower value 0.99 | locus YCL016C, strain dcc1, stronger effect = lower value 0.973 | locus YCL029C, strain bik1, stronger effect = lower value 0.985 | locus YCL061C, strain MRC1, stronger effect = lower value 0.987 | locus YCL069W, strain vba3, stronger effect = lower value 1 | locus YCR088W, strain abp1, stronger effect = lower value 1 | locus YDL005C, strain med2, stronger effect = lower value 1.01 | locus YDL035C, strain GPR1, stronger effect = lower value 0.988 | locus YDL040C, strain nat1, stronger effect = lower value 1.01 | locus YDL074C, strain BRE1, stronger effect = lower value 0.984 | locus YDL101C, strain DUN1, stronger effect = lower value 1.01 | locus YDL134C, strain PPH21, stronger effect = lower value 1.03 | locus YDL185W, strain tfp1, stronger effect = lower value 0.955 | locus YDL192W, strain arf1, stronger effect = lower value 0.987 | locus YDR001C, strain nth1, stronger effect = lower value 1.01 | locus YDR069C, strain doa4, stronger effect = lower value 1.01 | locus YDR101C, strain arx1, stronger effect = lower value 0.966 | locus YDR137W, strain rgp1, stronger effect = lower value 1.02 | locus YDR150W, strain NUM1, stronger effect = lower value 1 | locus YDR159W, strain sac3, stronger effect = lower value 1 | locus YDR162C, strain NBP2, stronger effect = lower value 1.01 | locus YDR195W, strain ref2 0.999 | locus YDR297W, strain sur2, stronger effect = lower value 0.999 | locus YDR318W, strain mcm21, stronger effect = lower value 0.996 | locus YDR334W, strain swr1, stronger effect = lower value 0.999 | locus YDR335W, strain msn5, stronger effect = lower value 1.01 | locus YDR388W, stronger effect = lower value 0.992 | locus YDR392W, strain spt3, stronger effect = lower value 0.899 | locus YDR502C, strain sam2, stronger effect = lower value 1 | locus YEL003W, strain gim4, stronger effect = lower value 1 | locus YEL037C, strain rad23, stronger effect = lower value 1.01 | locus YEL061C, strain CIN8 (second series), stronger effect = lower value 1.01 | locus YEL061C, strain CIN8, stronger effect = lower value 1.01 | locus YER015W, strain faa2, stronger effect = lower value 1.01 | locus YER016W, strain bim1, stronger effect = lower value 1.01 | locus YER110C, stronger effect = lower value 0.974 | locus YER111C, strain swi4, stronger effect = lower value 0.985 | locus YER155C, strain BEM2 (second series), stronger effect = lower value 0.974 | locus YER155C, strain BEM2, stronger effect = lower value 1 | locus YER167W, strain BCK2, stronger effect = lower value 1 | locus YFR010W, strain ubp6, stronger effect = lower value 1.02 | locus YGL078C, strain dbp3, stronger effect = lower value 0.982 | locus YGL086W, strain mad1, stronger effect = lower value 0.965 | locus YGL167C, strain pmr1, stronger effect = lower value 0.994 | locus YGL173C, strain kem1, stronger effect = lower value 0.998 | locus YGL227W, strain vid30, stronger effect = lower value 1.01 | locus YGL240W, strain doc1, stronger effect = lower value 1.05 | locus YGL248W, strain PDE1, stronger effect = lower value 1.03 | locus YGL253W, strain hxk2, stronger effect = lower value 1.01 | locus YGR078C, strain PAC10, stronger effect = lower value 1.03 | locus YGR135W, strain pre9, stronger effect = lower value 1.02 | locus YGR252W, strain gcn5, stronger effect = lower value 1.1 | locus YHR013C, strain ard1, stronger effect = lower value 0.98 | locus YHR027C, strain rpn1, stronger effect = lower value 1.01 | locus YHR030C, strain SLT2, stronger effect = lower value 0.997 and 1.01 | locus YHR079C, strain IRE1 (second series), stronger effect = lower value 0.966 | locus YHR079C, strain IRE1, stronger effect = lower value 1.04 | locus YHR094C, strain hxt1, stronger effect = lower value 0.995 | locus YHR129C, strain ARP1, stronger effect = lower value 1 | locus YHR142W, strain chs7, stronger effect = lower value 0.991 | locus YHR200W, strain rpn10, stronger effect = lower value 0.979 | locus YIL066C, strain RNR3, stronger effect = lower value 1.02 | locus YIL073C, strain SPO22, stronger effect = lower value 0.947 | locus YIL125W, strain kgd1, stronger effect = lower value 0.987 | locus YIR030C, strain dcg1, stronger effect = lower value 0.992 | locus YJL092W, strain hpr5, stronger effect = lower value 1 | locus YJL095W, strain BCK1 (second series), stronger effect = lower value 1 | locus YJL095W, strain BCK1, stronger effect = lower value 1.07 and 1.01 | locus YJL115W, strain asf1, stronger effect = lower value 0.998 | locus YJL129C, strain trk1, stronger effect = lower value 1 | locus YJL134W, strain LCB3, stronger effect = lower value 0.999 | locus YJL154C, strain vps35, stronger effect = lower value 0.997 | locus YJL164C, strain tpk1, stronger effect = lower value 1 | locus YJL166W, strain qcr8, stronger effect = lower value 0.98 | locus YJL168C, strain set2, stronger effect = lower value 0.984 | locus YJL187C, strain SWE1 (second series), stronger effect = lower value 1.01 | locus YJL187C, strain SWE1, stronger effect = lower value 1.01
